# Measurements reported in publication PMC4336329 (PLoS ONE, 2015).
# In all, about 310,000 compounds went through this assay and about 14,000 (4.5%) showed an effect of 50% or more. Effects have a minus sign here. For the sample, strong results were picked, then their nearest neighbours and some compounds at random.
# Target: human ether-à-go-go-related gene (hERG) potassium channel (human, UniProt Q12809)
# Assay: primary screen, population patch clamp on CHO cells stably expressing hERG; higher = less effect of the substance
# 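Also: peak tail current of the secondary pulse compared with the same well before compound.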
# Sequence of human ether-à-go-go-related gene (hERG) potassium channel (Q12809 whole entry, looked up): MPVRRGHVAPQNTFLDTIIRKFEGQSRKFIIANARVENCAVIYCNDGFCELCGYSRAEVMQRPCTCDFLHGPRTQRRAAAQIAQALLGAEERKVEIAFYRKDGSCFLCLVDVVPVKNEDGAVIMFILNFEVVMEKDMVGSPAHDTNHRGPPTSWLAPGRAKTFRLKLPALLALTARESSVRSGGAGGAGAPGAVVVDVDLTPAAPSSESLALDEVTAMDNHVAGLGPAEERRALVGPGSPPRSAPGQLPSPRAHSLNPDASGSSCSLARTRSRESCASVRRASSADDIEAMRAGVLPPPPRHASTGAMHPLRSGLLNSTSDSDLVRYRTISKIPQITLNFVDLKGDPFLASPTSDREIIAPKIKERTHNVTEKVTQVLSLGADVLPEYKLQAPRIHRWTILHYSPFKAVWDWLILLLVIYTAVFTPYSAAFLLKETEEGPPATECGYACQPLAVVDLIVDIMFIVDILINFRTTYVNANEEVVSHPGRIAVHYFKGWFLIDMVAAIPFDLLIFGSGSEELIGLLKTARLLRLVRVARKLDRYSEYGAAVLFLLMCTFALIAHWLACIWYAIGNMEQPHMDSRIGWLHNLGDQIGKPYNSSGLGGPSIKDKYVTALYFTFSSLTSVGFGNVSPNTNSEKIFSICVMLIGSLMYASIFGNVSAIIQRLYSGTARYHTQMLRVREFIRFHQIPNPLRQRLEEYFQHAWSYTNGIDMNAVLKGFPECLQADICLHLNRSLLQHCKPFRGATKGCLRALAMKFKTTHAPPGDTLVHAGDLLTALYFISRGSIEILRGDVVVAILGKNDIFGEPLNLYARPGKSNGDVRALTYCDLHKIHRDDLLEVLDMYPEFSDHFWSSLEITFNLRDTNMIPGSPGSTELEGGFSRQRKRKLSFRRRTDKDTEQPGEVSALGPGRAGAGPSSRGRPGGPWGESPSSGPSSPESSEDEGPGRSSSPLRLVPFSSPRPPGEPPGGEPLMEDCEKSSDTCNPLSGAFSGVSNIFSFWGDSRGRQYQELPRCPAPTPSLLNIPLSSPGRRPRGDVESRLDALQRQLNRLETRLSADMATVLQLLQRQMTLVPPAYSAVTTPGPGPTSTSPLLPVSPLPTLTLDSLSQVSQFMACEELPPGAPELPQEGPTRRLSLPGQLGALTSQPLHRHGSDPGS
row,SMILES,"hERG current change (%, negative = inhibition) at 10uM [%]"
1,O=C1[C@@H]2[C@H](C(=O)N1O)[C@H]1C=C[C@@H]2C1,-5.3
2,CCOC(=O)C1(CCCc2ccccc2)CCN(C(=O)CN2CCOC2=O)CC1,6.35
3,COc1ccc(-c2cc(C(=O)N3CCN(S(=O)(=O)c4ccccc4)CC3)[nH]n2)cc1,8.23
4,C=C(C)[C@@H]1CC=C(CN2CCC(N3CCC(C(=O)N4CCCC4)CC3)CC2)CC1,-82.2
5,O=C(NCc1cccs1)c1ccccc1[N+](=O)[O-],-11.4
6,COc1ccc(OCC2NCCc3cc(OC)c(OC)cc32)cc1 (stereo not shown),-8.93
7,O=C(c1nc2ccccn2c1CN1CCC(Cc2ccccc2)CC1)N1CCCC1,-70.7
8,S=c1oc(-c2ccncc2)nn1CCc1ccncc1,13
9,CCCCCn1c(=O)c(C(=O)NCc2ccncc2)c(O)c2ccccc21,-53.7
10,Cc1ccc(-c2nnc3ccc(SCC(=O)NCc4ccco4)nn23)cc1,-6.59
11,CN(C(=O)C1CCC(=O)N(CCCN2CCCC2=O)C1)C(C1CC1)C1CC1 (stereo not shown),12.1
12,NC(=O)CCCC1=NS(=O)(=O)c2ccccc2N1,11.5
13,O=C(NC1CCCC1)C1CCN(C(=O)c2cccc(Cl)c2)CC1,-6.41
14,CC(NC(=O)COc1ccccc1)C(c1cccs1)N1CCCC1 (stereo not shown),-2.64
15,O=C(CN1C(=O)CSc2ccc(S(=O)(=O)N3CCOCC3)cc21)NCCCN1CCc2ccccc2C1,-66.3
16,CN1CCN(c2ccc([N+](=O)[O-])c3cccnc23)CC1,-41.5
17,COc1ccc(-n2c(Cc3cccn3C)nnc2SCC(=O)Nc2nc(C)cs2)cc1,-6.16
18,O=C(CSc1ncnc2ccccc12)NCC(=O)c1ccccc1,1.57
19,O=S(=O)(c1ccc(F)cc1)N1CCC(O)(c2ccc3c(c2)OCO3)CC1,-42
20,CCc1cc2cc(C)ccc2nc1SCC(=O)NNC(=O)c1ccco1,21.9
21,O=C(O)/C=C/c1ccc2ccccc2n1,2.35
22,Cc1ccccc1-c1nc(CN2CCC(C(=O)NC3CCN(Cc4ccccc4)CC3)CC2)c(C)o1,-43
23,CCc1ccc(NC(=O)COC(=O)CCCC2=NS(=O)(=O)c3ccccc3N2)cc1,-1.3
24,COc1ccc(OCC(NS(=O)(=O)c2ccc(-n3cnnn3)cc2)C(C)C)cc1 (stereo not shown),-52.2
25,O=C(N/N=C/c1c(O)ccc2ccccc12)c1cccnc1,7.7
